Measurements reported in PubChem BioAssay (NCI).
This is part of a sample that, as a whole, favours compounds with a hit. Of some 83,000 tested, about 20% had one in any assay.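 Single-dose data. Exposure time 48 hours. Values below 10 considered active.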 Values without a mark were called inactive. Calls of active or inactive are those of the source.

What was measured:
Experiment in all cases: NCI-60 one-dose screen, 48 h (100 = growth as untreated, 0 = no growth, -100 = all killed)
NCI-H23 lung = conditions: 10 µM unless noted
NCI-H226 lung = conditions: 10 µM unless noted
NCI-H322M lung = conditions: 10 µM unless noted
HOP-62 NSCLC = conditions: 10 µM unless noted
NCI-H460 lung = conditions: 10 µM unless noted
HOP-92 NSCLC = conditions: 10 µM unless noted
NCI-H522 lung = conditions: 10 µM unless noted
A549/ATCC NSCLC = conditions: 10 µM unless noted
786-0 renal = conditions: 10 µM unless noted
COLO 205 colon = conditions: 10 µM unless noted
DU-145 prostate = conditions: 10 µM unless noted
K-562 leukemia = conditions: 10 µM unless noted
MALME-3M melanoma = conditions: 10 µM unless noted
MDA-MB-231 breast = conditions: 10 µM unless noted
SF-268 CNS = conditions: 10 µM unless noted
SF-295 CNS = conditions: 10 µM unless noted
SF-539 CNS = conditions: 10 µM unless noted
M14 melanoma = conditions: 10 µM unless noted
RXF 393 renal = conditions: 10 µM unless noted
UACC-257 melanoma = conditions: 10 µM

Compound | growth (NCI-H23 lung) | growth (NCI-H226 lung) [%] | growth (NCI-H322M lung) [%] | growth (HOP-62 NSCLC) | growth (NCI-H460 lung) | growth (HOP-92 NSCLC) | growth (NCI-H522 lung) | growth (A549/ATCC NSCLC) [%] | growth (786-0 renal) | growth (COLO 205 colon) | growth (DU-145 prostate) | growth (K-562 leukemia) | growth (MALME-3M melanoma) | growth (MDA-MB-231 breast) | growth (SF-268 CNS) | growth (SF-295 CNS) | growth (SF-539 CNS) | growth (M14 melanoma) [%] | growth (RXF 393 renal) | growth (UACC-257 melanoma) [%]
CCN1C(=O)N(CC)C2C1NN=c1s/c(=C\c3ccccn3)c(=O)n12 (stereo unspecified) | 34.5% | 92.2 | 45.8 | 11.6% | 8.89% (active) | 37.3% | 15.1% | 32.5 | 22.3% | -2.81% (active) | 9.45% (active) | 8.75% (active) | 22.4% | 45.5% | 74.2% | 3.21% (active) | -19.8% (active) | 13 |  | 
NC(=S)NN=C1CCCCC1 | 89.5% | 87.5 | 99.3 | 91.9% | 97.8% | 92.1% | 70.3% | 84.7 | 106% | 93.2% | 95.1% | 40.1% | 91.6% |  | 93.5% | 92.8% | 99.7% | 81.2 | 109% | 73.3
Cc1ccc(S(=O)(=O)N2CCC(C(=O)Nc3ccc(F)cc3F)CC2)cc1 | 95.8% | 87.9 | 112 | 96.2% | 107% | 82.2% | 102% | 91.8 | 89.9% | 99.3% | 97.4% | 91.7% | 104% | 87.1% | 111% | 81.8% | 97.5% | 102 |  | 
COc1cccc2cc(-c3cc4ccccc4[nH]3)/c(=N/C(=S)Nc3ccccc3)oc12 | 61.8% | 69.9 | 84 | 18.5% | 69.3% | 5.47% (active) | 88.1% | 91.4 | 59.4% | 98.1% | 74.4% | 84.4% | 78.9% | 61.6% | 70.6% | 87.1% | 33% | 70.6 |  | 
C=CC(=O)N[C@H](/C=C/C(=O)OCC)Cc1ccc(-c2cc(Cl)cc(Cl)c2)cc1 | 76.1% | 68.9 | 92.9 | 88.4% | 98.7% | 73.7% | 51.1% | 76.4 | 96% | 95.8% | 91.1% | 89.4% | 87.6% | 72.9% | 84.7% | 83.1% | 99.9% | 88.7 |  | 
CCCCCCCCCCCCCCCCCCOc1cccc(CCOP(=O)(O)OCC[N+](C)(C)C)c1 | 96.3% | 95.3 | 105 | 72.2% | 60.7% | 72.9% | 72% | 84.9 | 91.2% | 97.4% | 95.9% | 116% | 101% | 95.5% | 68% | 87.2% | 95.1% | 93.4 |  | 
CCCCCCCC/C=C\CCCCCCCCOc1ccccc1CCOP(=O)(O)OCC[N+](C)(C)C | 90.2% | 95.6 | 106 | 42.1% | 9.07% (active) | 30.3% | 39.4% | 48.9 | 82.4% | 58.4% | 86.6% | 72.7% | 93% | 73.9% | 44.9% | 69.2% | 84.8% | 84.4 |  | 
O=S(=O)(NCCCNc1nccc(-c2c(-c3ccccc3)nc3sccn23)n1)c1ccc(F)cc1 | 38% | 24.2 | 68.3 | 89% | 47.9% | 86.9% | 38.4% |  | 44.8% | 17.9% | 44.8% | 26.4% | 67.9% | 58.4% | 51% | 29.8% | 82% | 35 | 47.2% | 71.3
CC(Br)C(Br)c1cc2c(cc1Br)OCO2 (stereo unspecified) | 96.4% | 99.3 | 87.5 | 68% | 126% | 106% | 87.2% | 72.4 |  | 90.2% | 108% | 112% | 100% | 110% | 99.6% | 98.5% | 91.1% | 94.3 | 104% | 
CC(=O)OCC1OC(OCC2OC(OC(C)=O)C(OC(C)=O)C(OC(C)=O)C2OC(C)=O)C(OC(C)=O)C(OC(C)=O)C1OC(C)=O (stereo unspecified) | 103% | 83.1 | 101 | 97.5% | 104% | 91.7% | 104% | 94.4 | 103% | 107% | 110% | 106% | 108% |  | 105% | 99.3% | 108% | 107 | 71% | 95.8
CC(=O)Nc1ccc(S(=O)(=O)N2C(=O)CCC2C(=O)Nc2ccc(Br)cc2)cc1 (stereo unspecified) | 21.9% | 50.2 | 31.8 | 45.6% | 21.2% | 11.8% | -7.58% (active) | 22.3 | 57.8% | 6.33% (active) | 44.2% | 0.475% (active) |  | 34.4% | 47.6% | 13.1% | 42.1% | 36.9 | 57.4% | 30.4
Oc1ccc(N=Cc2ccccc2)cc1 | 88.5% | 111 | 103 | 115% | 102% | 51.9% | 67.7% | 103 |  | 113% | 89.5% | 32.6% | 83.5% |  | 95.9% | 112% | 94.9% | 91.5 | 114% | 106
CCN(CC)c1cc(/C=C/c2ccc(OC)c(OC)c2)nc2cc(F)c(F)cc12 | -2.87% (active) | 24.6 | 90.9 | -78.8% (active) | 84.9% | -53.2% (active) | 33.9% | 64.8 | -18.7% (active) | 105% | 71.8% |  | 4.61% (active) | 8.74% (active) | 7.33% (active) | -66% (active) | 4.7% (active) | 74.6 | -58.7% (active) | 87.7
COc1ccc(NC(=O)CSc2nc3ccc(Cl)cc3c(=O)n2-c2ccccc2C(F)(F)F)c(OC)c1OC | 79.6% | 62 | 86.6 | 60.6% | 82.4% | -2.83% (active) | 32.4% | 72 |  | 92.9% | 79.1% | 92.8% | 60.8% | 54% | 66.7% | 60.9% | 66.9% | 91.4 | 60.3% | 86
CC1=NN2C(=NC3=C(CCC/C3=C\c3ccc(Cl)cc3)C2c2ccc(Cl)cc2)S1 (stereo unspecified) | 97.8% | 101 | 104 | 115% | 101% | 77.9% | 83.3% | 87 | 97.2% | 109% | 101% | 100% |  | 109% | 98.6% | 102% | 102% | 92.3 | 106% | 106
Cn1c(C(N)=O)cc2c1-c1nc(NC3CCCCC3)ncc1CCC2 | 93.7% | 70.9 | 110 | 90% | 94.3% | 6.02% (active) | 94.9% | 92.2 | 91.2% | 113% | 103% | 101% |  | 78.4% | 84.8% | 91.3% | 80.6% | 109 | 59.5% | 106
